# Inconclusive results are not listed. A call without a number means that no potency is given here. Calls of active or inactive are those of the source. Unless noted, calls come from the whole dose curve; as a rule, active = well fitted curve in the direction sought with a large enough effect; inconclusive = small, poorly fitted or top-dose-only effect, or another doubt; inactive = no such curve, though single readings can be large; an effect the other way counts as inactive or inconclusive.
# Experiments:
# [1] = biological target: ATP-dependent 6-phosphofructokinase (Trypanosoma brucei brucei) (UniProt O15648); test: qHTS Assay to Find Inhibitors of T. brucei phosphofructokinase: hit validation (AID 492961);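 note: luminescence reports ADP formed as PFK phosphorylates fructose-6-phosphate with ATP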; conditions: T. brucei PFK, ADP-Glo luminescence; series mostly up to 51.4 µM
# How it was run: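 ADP-Glo luminescence read-out of ADP formed by 1.25 nM PFK from 0.1 mM ATP and 0.5 mM F6P (TEA pH 8.0, 45 min, RT). Compounds titrated; activity normalized to no-enzyme and full-enzyme controls.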
# [2] = biological target: D(1A) dopamine receptor (Homo sapiens) (UniProt P21728); test: HTS Assay for Allosteric Agonists of the Human D1 Dopamine Receptor: Primary Screen for Agonists (AID 488981); conditions: Inducible HEK293 T-REx D1 cells, calcium-flux fluorescence, 180 s kinetic; series mostly up to 41.8 µM
# How it was run: (§1)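 Calcium flux in an inducible, force-coupled HEK293 Trex D1 line (overnight at 30 C): agonist mode is the 180 s kinetic read after compound; potentiator mode is the following 180 s read after dopamine at EC20.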
# [3] = biological target: D(1A) dopamine receptor (Homo sapiens) (UniProt P21728); test: HTS Assay for Allosteric Agonists of the Human D1 Dopamine Receptor: Primary Screen for Potentiators (AID 488982); conditions: HEK293 T-REx D1 inducible cells, calcium flux, kinetic fluorescence; series mostly up to 8.37 µM
# How it was run: as §1
# [4] = biological target: D(1A) dopamine receptor (Homo sapiens) (UniProt P21728); test: HTS Assay for Allosteric Agonists of the Human D1 Dopamine Receptor: Primary Screen for Antagonists (AID 488983); conditions: D1 receptor cell assay, antagonist mode, qHTS titration; series mostly up to 41.8 µM;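 note: calcium flux response to an EC80 dopamine challenge measured with no-wash dye; nearly all actives have a fitted effect of over 65% in size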
# How it was run: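 Tetracycline-induced HEK293 T-REx D1 line, force-coupled to calcium flux, read with no-wash calcium dye. Compound added after 10 s baseline, read 180 s for agonism, then EC80 dopamine added and read a further 180 s.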
# [5] = Validation screen for small molecules that induce genotoxicity in human embryonic kidney (HEK293T) cells expressing luciferase-tagged ELG1 (AID 493106); conditions: luminescence; note: potency is the fitted concentration of half-maximal effect
# How it was run: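 HEK293T cells expressing luciferase-tagged ELG1, 2,000 cells/well, exposed to compound 16 hr at 37 °C, 5% CO2. Luciferase read after ONE-Glo, 30 min at room temperature; increased signal indicates genetic stress.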
# [6] = biological target: Thyrotropin-releasing hormone receptor (Homo sapiens) (UniProt P34981); test: qHTS for Small Molecule Agonists and Allosteric Enhancers of Human TRH Receptor: Validation Screen for Agonists (AID 493127;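 active = calcium activation more than 3 SD above the typical response in the agonist read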); conditions: TRH receptor agonist cell assay; at 2 µM; stronger effect = higher value
# How it was run: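 TRHR cells loaded with fluo-8 calcium dye; FDSS kinetic fluorescence (Ex 480/Em 530) read at 1 s/cycle after 23 nL compound addition. Agonist-mode calcium response recorded before the 10 nM TRH (EC20) addition.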
# [7] = Nrf2 qHTS screen for inhibitors: Validation (AID 493153; active = well fitted inhibition curve with a large enough effect in the main read-out, with a control signal flat, not every such curve was filed as active); conditions: A549 ARE-Fluc reporter, 18-24 h; viability change: measured here: cytotoxicity max response; luciferase luminescence, at 46.1 µM (top of the series)
# How it was run: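 A549 cells carrying ARE-firefly luciferase reporter, 5000 cells/well in 5% FBS OPTI-MEM, treated with compound over a concentration series for 18-24 h at 37 C. Luciferase luminescence gave Nrf2 activity; CellTiter-Fluor fluorescence gave viability.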
# [8] = biological target: Galactokinase (Homo sapiens) (UniProt P51570); test: qHTS Validation Assay for Inhibitors of Human Galactokinase (GALK) (AID 493189); conditions: purified human GALK enzyme activity, qHTS 7-point titration; series mostly up to 57.5 µM
# How it was run: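 Enzyme activity is inferred from ATP consumption: human GALK phosphorylates galactose (100 uM) using 35 uM ATP for 1 h at room temperature, and luciferase-based Kinase-Glo Plus reports unconsumed ATP.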
# [9] = Validation screen for small molecules that induce DNA re-replication in SW480 colon adenocarcinoma cells (AID 504364); conditions: DNA re-replication phenotype (high-content imaging); series mostly up to 46.1 µM
# How it was run: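 SW480 cells (250/well) exposed 48 h at 37 C, 5% CO2, then Hoechst-stained 40 min. Nuclear DNA content imaged by fluorescence scanning (405 nm excitation, 500-530 nm emission); re-replication scored as increased nuclei with elevated intensity.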
# [10] = biological target: Peptidyl-prolyl cis-trans isomerase NIMA-interacting 1 (Homo sapiens) (UniProt Q13526); test: qHTS Validation Assay to Find Inhibitors of Pin1 (AID 504536; active = well fitted inhibition curve with a large enough effect in the polarisation, with a control signal flat, not every such curve was filed as active; the % refers to the polarisation); conditions: Pin1 fluorescence polarization peptide binding assay; series mostly up to 57.5 µM
# How it was run: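 Fluorescence polarization competition: compounds (titration) displace HiFluor-488-labeled Pin1-1b peptide from Pin1 (0.3 uM final) in pH 7.5 HEPES buffer with DTT, 10 min at room temperature; %Activity normalized to no-enzyme wells, curves fitted.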
# [11] = biological target: Phosphoglycerate kinase, glycosomal (Trypanosoma brucei brucei) (UniProt P07378); test: qHTS Validation Assay to Find Inhibitors of Phosphoglycerate Kinase (AID 504547); conditions: enzymatic PGK inhibition, coupled luminescence read-out; series mostly up to 57.5 µM
# How it was run: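 Inhibition of the enzyme is judged by a Kinase-Glo Plus luminescent signal following a one-hour incubation at room temperature. Because 1,3-BPG is unstable, it is made in situ by GAPDH at 100nM final; no-PGK wells define the baseline.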
# [12] = biological target: phosphoglycerate mutase (Leishmania major) (UniProt Q4Q090); test: qHTS Validation Assay to Find Inhibitors of Phosphoglycerate Mutase (AID 504548); conditions: biochemical enzyme activity; series mostly up to 57.5 µM
# How it was run: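 Luminescent end-point read-out via Kinase-GloPlus after a 10-minute development. Reaction: 1.25nM Leishmania major PGAM with substrate and compound, 45 minutes at room temperature in TEA buffer (pH 7.6) with MgCl2 and Tween-20.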
# [13] = biological target: Ubiquitin carboxyl-terminal hydrolase 1 (Homo sapiens) (UniProt O94782); test: Inhibitors of USP1/UAF1: Pilot qHTS (AID 504865); conditions: purified USP1/UAF1, Ub-rhodamine cleavage fluorescence; series mostly up to 114 µM;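 note: rhodamine fluorescence freed from ubiquitin-rhodamine substrate followed over time; top concentration of the series differs between compounds; nearly all actives have a fitted effect of over 35% in size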
# How it was run: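 Enzyme-free wells gave the negative control, while test wells held 1nM USP1/UAF1 preincubated with compound for 15 min at room temperature. Ub-Rho at 150nM final started the reaction, and fluorescence at 480/540 nm was recorded kinetically.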
# [14] = qHTS for Inhibitors of ATXN expression: Validation (AID 588378); conditions: cell-based ATXN2 expression reporter assay, luminescence; series mostly up to 57.1 µM; note: nearly all actives have a fitted effect of over 75% in size
# How it was run: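 After a 2 h attachment and 24 h compound incubation, HEK293-ATXN2-FFLuc wells are read for fluorescence at 405 nm excitation/525 nm emission as a viability measure, then for Bright-Glo luminescence reflecting ATXN2 expression.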
# [15] = biological target: DNA dC->dU-editing enzyme APOBEC-3G (Homo sapiens) (UniProt Q9HC16); test: qHTS for inhibitors of Vif-A3G interactions: Validation (AID 588379); conditions: Vif-A3G protein interaction assay; series mostly up to 46.1 µM
# How it was run: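 HeLa cells stably expressing Vif and A3G-eYFP, 700 cells/well, incubated overnight at 37 deg C, then exposed to compound overnight at 37 deg C. Inhibition of Vif-mediated degradation read as increased yellow fluorescence (Ex 488/Em 500-530) by laser-scanning cytometry.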
# Sequence of ATP-dependent 6-phosphofructokinase (Trypanosoma brucei brucei) (O15648 whole entry, looked up): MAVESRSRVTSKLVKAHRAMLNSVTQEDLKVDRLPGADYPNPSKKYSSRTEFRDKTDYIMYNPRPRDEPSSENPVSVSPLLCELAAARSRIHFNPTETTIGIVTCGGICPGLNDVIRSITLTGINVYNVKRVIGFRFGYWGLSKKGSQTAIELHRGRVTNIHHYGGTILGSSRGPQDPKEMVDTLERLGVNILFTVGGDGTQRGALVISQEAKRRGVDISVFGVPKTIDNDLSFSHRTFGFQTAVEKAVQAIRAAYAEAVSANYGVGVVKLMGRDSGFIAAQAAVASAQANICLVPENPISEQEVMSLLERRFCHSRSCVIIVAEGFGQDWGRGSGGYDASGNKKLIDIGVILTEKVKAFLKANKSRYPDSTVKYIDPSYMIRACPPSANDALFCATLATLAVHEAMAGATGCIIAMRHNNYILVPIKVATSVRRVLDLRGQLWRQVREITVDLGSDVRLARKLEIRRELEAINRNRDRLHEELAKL
# Sequence of D(1A) dopamine receptor (Homo sapiens) (P21728 whole entry, looked up): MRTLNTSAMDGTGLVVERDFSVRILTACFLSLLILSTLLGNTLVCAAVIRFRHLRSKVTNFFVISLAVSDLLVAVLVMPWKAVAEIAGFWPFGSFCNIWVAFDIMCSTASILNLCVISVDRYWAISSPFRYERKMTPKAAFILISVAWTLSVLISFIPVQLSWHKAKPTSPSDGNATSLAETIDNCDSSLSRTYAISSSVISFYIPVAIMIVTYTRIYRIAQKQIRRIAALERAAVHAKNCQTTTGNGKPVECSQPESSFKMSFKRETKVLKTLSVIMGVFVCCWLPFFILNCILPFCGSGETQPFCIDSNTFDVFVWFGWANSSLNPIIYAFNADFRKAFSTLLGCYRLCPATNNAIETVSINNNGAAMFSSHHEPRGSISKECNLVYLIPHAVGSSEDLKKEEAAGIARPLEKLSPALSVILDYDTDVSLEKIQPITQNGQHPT
# Sequence of Thyrotropin-releasing hormone receptor (Homo sapiens) (P34981 whole entry, looked up): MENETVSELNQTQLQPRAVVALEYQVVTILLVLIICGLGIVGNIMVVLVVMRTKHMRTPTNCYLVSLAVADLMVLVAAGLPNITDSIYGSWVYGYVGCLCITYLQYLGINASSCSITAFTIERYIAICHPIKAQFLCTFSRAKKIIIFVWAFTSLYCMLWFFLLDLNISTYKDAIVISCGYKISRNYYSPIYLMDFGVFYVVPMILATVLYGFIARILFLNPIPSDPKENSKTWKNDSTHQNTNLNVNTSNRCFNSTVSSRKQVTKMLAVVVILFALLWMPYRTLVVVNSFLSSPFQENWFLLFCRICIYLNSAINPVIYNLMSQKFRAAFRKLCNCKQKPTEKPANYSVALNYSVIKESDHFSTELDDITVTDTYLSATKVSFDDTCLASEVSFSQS
# Sequence of DNA dC->dU-editing enzyme APOBEC-3G (Homo sapiens) (Q9HC16 whole entry, looked up): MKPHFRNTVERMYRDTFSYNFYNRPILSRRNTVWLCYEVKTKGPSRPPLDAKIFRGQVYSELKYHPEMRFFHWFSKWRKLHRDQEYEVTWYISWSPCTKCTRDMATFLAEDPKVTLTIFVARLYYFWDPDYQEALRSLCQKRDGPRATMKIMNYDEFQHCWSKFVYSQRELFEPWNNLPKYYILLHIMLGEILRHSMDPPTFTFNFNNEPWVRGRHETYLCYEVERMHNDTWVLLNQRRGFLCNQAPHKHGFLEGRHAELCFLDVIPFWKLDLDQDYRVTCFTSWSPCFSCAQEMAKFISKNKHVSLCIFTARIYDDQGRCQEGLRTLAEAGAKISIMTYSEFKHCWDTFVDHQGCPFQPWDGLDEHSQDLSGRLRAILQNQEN
# Sequence of Ubiquitin carboxyl-terminal hydrolase 1 (Homo sapiens) (O94782 whole entry, looked up): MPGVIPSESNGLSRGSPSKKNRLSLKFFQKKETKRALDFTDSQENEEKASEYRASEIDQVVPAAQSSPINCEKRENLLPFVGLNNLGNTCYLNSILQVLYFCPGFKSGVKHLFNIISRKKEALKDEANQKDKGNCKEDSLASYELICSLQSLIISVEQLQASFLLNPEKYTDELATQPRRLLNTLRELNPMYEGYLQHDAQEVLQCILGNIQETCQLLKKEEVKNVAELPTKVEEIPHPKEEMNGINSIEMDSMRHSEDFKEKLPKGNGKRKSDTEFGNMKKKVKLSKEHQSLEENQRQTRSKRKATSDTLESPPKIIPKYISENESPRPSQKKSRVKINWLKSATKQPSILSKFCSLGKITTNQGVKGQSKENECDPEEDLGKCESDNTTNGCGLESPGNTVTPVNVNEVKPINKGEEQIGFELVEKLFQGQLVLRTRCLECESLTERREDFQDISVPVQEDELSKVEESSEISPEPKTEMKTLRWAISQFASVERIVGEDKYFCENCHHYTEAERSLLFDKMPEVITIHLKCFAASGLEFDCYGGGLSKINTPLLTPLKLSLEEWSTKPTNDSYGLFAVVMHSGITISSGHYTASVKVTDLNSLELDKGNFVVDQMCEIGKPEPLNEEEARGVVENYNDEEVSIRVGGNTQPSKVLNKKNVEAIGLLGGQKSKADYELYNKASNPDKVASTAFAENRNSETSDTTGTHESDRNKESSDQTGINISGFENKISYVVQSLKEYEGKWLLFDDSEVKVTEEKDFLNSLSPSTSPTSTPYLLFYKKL
# Sequence of Peptidyl-prolyl cis-trans isomerase NIMA-interacting 1 (Homo sapiens) (Q13526 whole entry, looked up): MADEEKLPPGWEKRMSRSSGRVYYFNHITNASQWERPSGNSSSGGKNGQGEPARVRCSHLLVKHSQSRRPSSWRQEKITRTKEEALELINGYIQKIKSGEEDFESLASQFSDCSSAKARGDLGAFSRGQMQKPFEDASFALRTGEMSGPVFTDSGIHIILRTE
# Sequence of phosphoglycerate mutase (Leishmania major) (Q4Q090 1-553): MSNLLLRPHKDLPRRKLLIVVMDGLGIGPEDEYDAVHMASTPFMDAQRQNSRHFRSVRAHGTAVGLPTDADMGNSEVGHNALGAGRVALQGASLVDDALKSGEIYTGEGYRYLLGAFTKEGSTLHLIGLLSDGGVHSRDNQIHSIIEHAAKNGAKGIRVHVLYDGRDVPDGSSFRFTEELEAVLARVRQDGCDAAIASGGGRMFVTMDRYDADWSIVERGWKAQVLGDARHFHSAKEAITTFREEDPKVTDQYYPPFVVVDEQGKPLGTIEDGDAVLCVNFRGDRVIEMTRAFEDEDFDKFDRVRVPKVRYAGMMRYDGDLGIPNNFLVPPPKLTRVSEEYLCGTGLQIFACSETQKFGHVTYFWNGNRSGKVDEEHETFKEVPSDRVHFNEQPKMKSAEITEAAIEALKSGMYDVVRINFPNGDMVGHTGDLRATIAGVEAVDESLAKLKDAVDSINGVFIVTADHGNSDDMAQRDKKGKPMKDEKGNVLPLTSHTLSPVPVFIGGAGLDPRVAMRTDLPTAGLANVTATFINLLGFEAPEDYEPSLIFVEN
# Sequence of Phosphoglycerate kinase, glycosomal (Trypanosoma brucei brucei) (P07378 whole entry, looked up): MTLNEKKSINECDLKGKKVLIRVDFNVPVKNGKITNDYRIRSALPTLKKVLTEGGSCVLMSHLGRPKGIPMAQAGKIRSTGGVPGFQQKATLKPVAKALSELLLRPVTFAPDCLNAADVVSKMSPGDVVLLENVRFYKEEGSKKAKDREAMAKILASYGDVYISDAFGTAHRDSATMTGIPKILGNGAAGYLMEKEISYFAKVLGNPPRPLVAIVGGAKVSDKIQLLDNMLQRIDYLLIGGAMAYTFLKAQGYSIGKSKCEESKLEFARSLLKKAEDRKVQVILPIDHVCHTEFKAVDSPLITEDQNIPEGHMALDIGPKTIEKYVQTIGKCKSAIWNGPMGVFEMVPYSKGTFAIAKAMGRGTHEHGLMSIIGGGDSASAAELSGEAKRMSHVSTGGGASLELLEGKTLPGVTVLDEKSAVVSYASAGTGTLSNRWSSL
# Sequence of Galactokinase (Homo sapiens) (P51570 whole entry, looked up): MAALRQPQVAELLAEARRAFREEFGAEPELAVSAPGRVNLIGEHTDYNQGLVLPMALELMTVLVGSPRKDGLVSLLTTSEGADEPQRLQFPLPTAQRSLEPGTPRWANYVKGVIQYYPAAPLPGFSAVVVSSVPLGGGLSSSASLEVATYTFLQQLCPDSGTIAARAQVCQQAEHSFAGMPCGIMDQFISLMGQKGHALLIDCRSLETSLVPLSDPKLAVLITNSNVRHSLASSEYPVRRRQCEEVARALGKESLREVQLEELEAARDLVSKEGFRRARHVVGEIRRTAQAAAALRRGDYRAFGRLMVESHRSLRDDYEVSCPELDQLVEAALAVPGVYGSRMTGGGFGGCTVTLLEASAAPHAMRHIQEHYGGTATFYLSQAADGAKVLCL
compound,measurement,setting,value
O=C(O)c1cc(N=Nc2ccc(O)c(C(=O)O)c2)ccc1O,Potency,[1],inactive
CCCCCCCCCCCCCCCCOCCOCCOCCOCCOCCOCCOCCOCCOCCOCCOCCOCCOCCOCCOCCOCCOCCOCCOCCOCCO,Potency,[1],inactive
NC(=O)Oc1ccc(Cc2ccccc2)cc1,Potency,[1],inactive
Cc1ccc(S(=O)(=O)NCl)cc1,Potency,[1],inactive
O=C(NNCS(=O)(=O)O)c1ccncc1,Potency,[1],inactive
CCCCC/C=C\C/C=C\C/C=C\CCCCC(=O)O,Potency,[1],inactive
COc1ccc2c(c1)OC(C)(C)C(c1ccccc1)C2c1ccc(OCCN2CCCC2)cc1 (configuration not stated),Potency,[1],inactive
CCC(=O)c1ccc2c(c1)N(CCCN1CCN(CCO)CC1)c1ccccc1S2,Potency,[1],inactive
Oc1ccc(/C=C/c2cc(O)cc(O)c2)cc1,outcome,[2],inactive
same,outcome,[3],inactive
same,outcome,[4],inactive
same,Potency,[5],2.91 µM (active)
same,activation,[6],0.812% (inactive)
same,outcome,[7],inactive
same,viability change,[7],-6.91%
same,outcome,[8],inactive
same,outcome,[9],inactive
same,outcome,[10],inactive
same,outcome,[11],inactive
same,outcome,[12],inactive
same,Potency,[13],inactive
same,outcome,[14],inactive
same,outcome,[15],inactive
COc1ccc(C(=O)c2ccc(C)cc2)c(O)c1,Potency,[1],inactive
C=CC(C)(O)CC/C=C(\C)CCC=C(C)C (configuration not stated),Potency,[1],inactive
CCCCCCCCCCCC(=O)OCC(O)CO (configuration not stated),Potency,[1],inactive
COc1ccc(/C=C/C(=O)OCCC(C)C)cc1,Potency,[1],inactive
CC1=CC(=C(c2ccc(N)cc2)c2ccc(N)cc2)C=CC1=N,Potency,[1],inactive
Cc1ncc(C[n+]2csc(CCO)c2C)c(N)n1,Potency,[1],inactive
CN1CCC(OC(=O)C(Oc2ccc(Cl)cc2)Oc2ccc(Cl)cc2)CC1,Potency,[1],inactive
S=C1SCN(Cc2ccccc2)CN1Cc1ccccc1,Potency,[1],inactive
CC1CC(OC(=O)C(O)c2ccccc2)CC(C)(C)C1 (configuration not stated),Potency,[1],inactive
